Screening results deposited in PubChem BioAssay by several laboratories.
Rows were chosen to be rich in hits. Some 9.6% of all compounds tested hit in one or more screens of this group.
PostGolgi ctrl = growth of the yeast control strain, post-Golgi counter-screen | efflux-deficient yeast background strain, growth absorbance A615, 16 h | inhibition, % at 10 µM | 98,000 compounds, 5% hits | AID 738
PostGolgi yeast = growth inhibition of a yeast mutant, post-Golgi transport screen; post-Golgi transport phenotypic cell assay; inhibition, % at 10 µM; 98,000 compounds, 0.9% hits;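 also: yeast cells grown in 1536-well plates; yeast grown about 18 h at 30C before absorbance read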
Cav32 inh = inhibitors of human Cav3.2 T-type calcium channel; B-score at 10 µM; AID 449739; 100,000 compounds, 4% hits; Cav3.2-expressing cells, Fluo-4 calcium fluorescence FDSS; hits give low values; O95180;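 active = single-dose well whose peak fluorescence ratio is a statistical outlier from its plate by either plate-standardised score or position-corrected B-score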
Target sequence (O95180 whole entry, looked up): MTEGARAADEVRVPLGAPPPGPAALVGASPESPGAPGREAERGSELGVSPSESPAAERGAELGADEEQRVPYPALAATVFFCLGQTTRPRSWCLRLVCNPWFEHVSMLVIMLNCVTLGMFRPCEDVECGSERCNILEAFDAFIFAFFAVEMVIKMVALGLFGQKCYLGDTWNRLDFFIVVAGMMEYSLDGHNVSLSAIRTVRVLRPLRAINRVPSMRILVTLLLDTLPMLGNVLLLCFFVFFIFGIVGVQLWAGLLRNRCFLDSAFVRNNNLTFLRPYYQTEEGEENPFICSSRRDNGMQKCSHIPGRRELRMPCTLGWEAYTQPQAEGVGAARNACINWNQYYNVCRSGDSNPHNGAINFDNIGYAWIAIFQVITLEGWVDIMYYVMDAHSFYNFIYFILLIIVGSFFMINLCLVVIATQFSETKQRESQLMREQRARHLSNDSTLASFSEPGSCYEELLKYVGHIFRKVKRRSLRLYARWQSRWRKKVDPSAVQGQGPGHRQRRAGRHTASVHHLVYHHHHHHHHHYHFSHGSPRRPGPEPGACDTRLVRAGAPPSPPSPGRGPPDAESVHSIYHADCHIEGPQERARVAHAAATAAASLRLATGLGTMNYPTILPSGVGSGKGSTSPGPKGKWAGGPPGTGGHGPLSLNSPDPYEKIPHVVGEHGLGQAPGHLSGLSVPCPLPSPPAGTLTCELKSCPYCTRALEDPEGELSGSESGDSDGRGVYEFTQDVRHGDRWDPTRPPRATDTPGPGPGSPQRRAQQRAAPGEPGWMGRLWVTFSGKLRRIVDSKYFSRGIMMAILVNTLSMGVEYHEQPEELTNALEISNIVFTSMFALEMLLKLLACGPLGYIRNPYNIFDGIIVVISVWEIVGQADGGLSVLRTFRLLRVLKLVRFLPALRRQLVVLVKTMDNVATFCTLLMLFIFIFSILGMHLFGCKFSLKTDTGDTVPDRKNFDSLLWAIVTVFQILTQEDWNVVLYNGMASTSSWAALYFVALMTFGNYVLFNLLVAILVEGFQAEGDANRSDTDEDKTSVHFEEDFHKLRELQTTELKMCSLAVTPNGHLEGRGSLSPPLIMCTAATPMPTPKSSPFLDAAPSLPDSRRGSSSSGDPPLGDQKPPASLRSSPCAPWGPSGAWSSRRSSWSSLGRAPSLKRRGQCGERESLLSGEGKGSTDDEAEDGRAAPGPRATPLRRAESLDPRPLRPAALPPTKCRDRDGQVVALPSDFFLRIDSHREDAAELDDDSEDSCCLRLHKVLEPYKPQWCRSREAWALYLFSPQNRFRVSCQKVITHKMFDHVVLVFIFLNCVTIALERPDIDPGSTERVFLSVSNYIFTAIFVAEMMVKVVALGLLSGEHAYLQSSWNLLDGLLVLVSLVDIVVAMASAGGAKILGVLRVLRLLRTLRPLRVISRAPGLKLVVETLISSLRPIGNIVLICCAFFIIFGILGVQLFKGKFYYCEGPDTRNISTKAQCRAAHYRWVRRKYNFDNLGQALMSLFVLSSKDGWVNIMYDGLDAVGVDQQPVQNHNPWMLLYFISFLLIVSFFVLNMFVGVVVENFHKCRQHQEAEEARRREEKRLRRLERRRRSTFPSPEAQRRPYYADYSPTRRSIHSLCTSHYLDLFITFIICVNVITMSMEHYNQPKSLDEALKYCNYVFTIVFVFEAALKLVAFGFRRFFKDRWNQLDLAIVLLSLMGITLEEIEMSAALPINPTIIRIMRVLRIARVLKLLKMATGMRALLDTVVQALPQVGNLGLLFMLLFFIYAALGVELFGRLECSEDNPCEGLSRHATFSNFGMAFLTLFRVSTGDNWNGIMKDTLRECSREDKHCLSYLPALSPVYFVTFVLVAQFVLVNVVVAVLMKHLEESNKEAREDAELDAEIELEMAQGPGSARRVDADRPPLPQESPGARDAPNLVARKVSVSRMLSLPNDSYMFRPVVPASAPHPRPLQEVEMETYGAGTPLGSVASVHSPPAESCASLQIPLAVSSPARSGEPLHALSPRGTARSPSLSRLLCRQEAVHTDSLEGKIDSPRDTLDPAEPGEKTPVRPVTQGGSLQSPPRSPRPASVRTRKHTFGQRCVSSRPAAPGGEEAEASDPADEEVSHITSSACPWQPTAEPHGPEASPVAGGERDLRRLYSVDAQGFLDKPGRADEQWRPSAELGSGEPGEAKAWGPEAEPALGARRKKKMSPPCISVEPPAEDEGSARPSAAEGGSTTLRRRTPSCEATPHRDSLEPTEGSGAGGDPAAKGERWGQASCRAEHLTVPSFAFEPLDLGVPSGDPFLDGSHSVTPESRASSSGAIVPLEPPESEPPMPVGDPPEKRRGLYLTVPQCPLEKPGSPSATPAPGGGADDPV
hDAT+cocaine = changed human dopamine transporter uptake under cocaine IC80; Q01959; LLC-PK1 hDAT cells, [14C]-dopamine uptake with cocaine IC80; actives deviate in either direction; B-score at 10 µM; 110,000 compounds, 1.3% hits;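 active = Z score or B-score, a plate-position-corrected score, falls beyond the plate's 99.7% confidence bounds, in either direction; inactive = both scores lie inside the 99.7% bounds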;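 also: scored against the spread of the other compound wells on the same plate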
PLAP activator = human PLAP activation. 96,000 compounds, 1.2% hits. purified PLAP enzyme, luminescent substrate read-out; hits give high values. activation fold at 20 µM; in the data active = activation fold above about 2
* marks the source's active call; other numbers are inactive results. Rule as the data show it, unless noted: active = inhibition above about 30%; inactive = the rest.

Screening CCCCCC(=O)N/N=C/c1ccc([N+](=O)[O-])o1 returned PostGolgi ctrl 2, PostGolgi yeast 0, Cav32 inh -0.033 and hDAT+cocaine 0.14.
`Cn1c(C(=O)N2CCN(C(=O)c3ccco3)CC2)cc2c(=O)n(C)c3ccccc3c21` gave PostGolgi ctrl 35*, PostGolgi yeast -10, Cav32 inh 1.2, hDAT+cocaine 2.2* and PLAP activator 1.5.
For CC(C)CC(=O)O/N=C1\C(=O)N(c2ccccc2)c2ccccc21 the results were PostGolgi ctrl 22, PostGolgi yeast 2, Cav32 inh 0.19, hDAT+cocaine -1.4 and PLAP activator 1.
For COc1cc(NS(=O)(=O)c2ccc(N/C=C(\C#N)c3nc4cc(Cl)ccc4o3)cc2)nc(OC)n1 the results were PostGolgi ctrl 1, PostGolgi yeast -2, Cav32 inh 0.79, hDAT+cocaine 2.6 and PLAP activator 2.1*.
Screening COC(=O)[C@]12C(=O)C(C)=C(O)[C@@]1(C)C(C)=CC1[C@@]34CC[C@@H](OC(C)=O)C(C)(C)C3C(C[C@]12C)OC4=O (stereo not given in full) returned Cav32 inh -0.33 and hDAT+cocaine 0.28.
`Cc1ccc(-c2nc(C#N)c(NCc3ccco3)o2)cc1` gave PostGolgi ctrl 24, PostGolgi yeast -4, Cav32 inh -1.6, hDAT+cocaine -2.8* and PLAP activator 1.
`Cc1ccc(N/C=C/C(=O)c2sc(-c3ccccc3)nc2C)cc1` gave PostGolgi ctrl 4, PostGolgi yeast 2, Cav32 inh -2.1, hDAT+cocaine -0.64 and PLAP activator 1.
`COc1ccc(/C=C2\SC(=S)N(NC(=O)c3csc4c3CCCC4)C2=O)cc1` gave PostGolgi ctrl 5, PostGolgi yeast 37*, Cav32 inh -1.5, hDAT+cocaine -0.049 and PLAP activator 1.1.
Screening CCOC(=O)C1=C(C)N(CCCC(=O)O)C(=O)NC1c1ccccc1Cl (stereo not given) returned Cav32 inh 0.51 and hDAT+cocaine -0.12.
`COc1ccccc1N1CCN(C(c2ccc(F)cc2)c2nnnn2C(C)C)CC1` (stereo not given) gave PostGolgi ctrl 7, PostGolgi yeast -2, hDAT+cocaine -0.06 and PLAP activator 1.2.
COc1cc(NC(=O)c2ccc(CNc3c(N4CCOCC4)c(=O)c3=O)cc2)cc(OC)c1 was read as PostGolgi ctrl 2, PostGolgi yeast -3, Cav32 inh 2.1, hDAT+cocaine 1.4 and PLAP activator 1.
Screening Cc1cccc(-c2nnc(SCc3nc4ccccc4[nH]3)n2Cc2ccco2)c1 returned PostGolgi ctrl 26, PostGolgi yeast 1, Cav32 inh -4.8*, hDAT+cocaine 2.3 and PLAP activator 1.6.
Screening CN(C)C=Nc1ncc2c3ccccc3n(Cc3ccccc3)c2c1C#N returned Cav32 inh -1.3, hDAT+cocaine 0.58 and PLAP activator 1.1.
`Cc1sc2nc(SCC(=O)c3cc(C)n(CC4CCCO4)c3C)n(C(C)C)c(=O)c2c1C` (stereo not given) gave PostGolgi ctrl 30*, PostGolgi yeast -4, Cav32 inh -4.1*, hDAT+cocaine 2 and PLAP activator 1.4.
For CCOC(=O)C1CCN(CC(=O)Nc2c(C(=O)OC)[nH]c3ccccc23)CC1 the results were PostGolgi ctrl 7, PostGolgi yeast 0, Cav32 inh 2.3, hDAT+cocaine -8.2* and PLAP activator 1.4.
For Cc1ccc(C(=O)NNC(=S)NC(=O)COc2ccccc2)cc1 the results were PostGolgi ctrl 24, PostGolgi yeast 27, Cav32 inh -5.2*, hDAT+cocaine 0.019 and PLAP activator 1.5.
O=C(NCC(c1ccc(F)cc1)N1CCOCC1)c1ccc(Br)o1 (stereo not given) was read as PostGolgi ctrl 4, PostGolgi yeast 0, hDAT+cocaine -0.5 and PLAP activator 1.3.
COc1ccc(-n2c(Cc3cccn3C)nnc2SCC(N)=O)cc1 was read as PostGolgi ctrl -3, PostGolgi yeast 17, Cav32 inh -0.28, hDAT+cocaine 0.2 and PLAP activator 1.3.
Screening O=C(COc1ccccc1)N1CCN(c2nnc(-c3ccccc3)c3ccccc23)CC1 returned PostGolgi ctrl 18, PostGolgi yeast 3, Cav32 inh -2.4, hDAT+cocaine 0.023 and PLAP activator 1.2.
CC(C)(C)OC(=O)N[C@@H](Cc1ccccc1)c1nnc(S(=O)(=O)Cc2cccc(F)c2)o1 was read as PostGolgi ctrl 22, PostGolgi yeast 18, hDAT+cocaine -1.3 and PLAP activator 1.8.
`COc1cccc(C2CC(c3cccc(Br)c3)n3nc(N)nc3N2)c1` (stereo not given) gave PostGolgi ctrl -4, PostGolgi yeast -4, Cav32 inh 0.38, hDAT+cocaine -1.3 and PLAP activator 1.1.
For COc1ccc2cc(CN(Cc3cccnc3)S(=O)(=O)c3ccccc3)c(=O)[nH]c2c1 the results were PostGolgi ctrl 2, PostGolgi yeast 10, Cav32 inh 1.6, hDAT+cocaine 0.85 and PLAP activator 1.6.
CSc1nnc(-c2sc3cc(C(F)(F)F)cnc3c2-c2ccccc2)n1C was read as PostGolgi ctrl 6, PostGolgi yeast -5, Cav32 inh 2.1, hDAT+cocaine -0.15 and PLAP activator 2*.
For CCOC(=O)c1c(=O)n(O)c2ccc(C)cc2[n+]1[O-] the results were PostGolgi ctrl 2, PostGolgi yeast -3, Cav32 inh -0.38, hDAT+cocaine -0.73 and PLAP activator 0.9.
Screening COc1cc2ccccc2cc1C(=O)Nc1ccccc1N1CCN(S(C)(=O)=O)CC1 returned PostGolgi ctrl 38*, PostGolgi yeast 19, hDAT+cocaine 0.18 and PLAP activator 1.2.
Screening O=C(O)c1cc(Cl)c(Cl)cc1C(=O)N1CCOCC1 returned Cav32 inh 0.27, hDAT+cocaine 0.069 and PLAP activator 1.
CC1CCc2c(sc(NS(=O)(=O)c3ccccc3)c2C(=O)OC(C)C)C1 (stereo not given) was read as Cav32 inh -5.1* and hDAT+cocaine -0.014.
Cc1cc(N2CCC(C(=O)Nc3ccc(F)cc3)CC2)nc(-c2ccccc2)n1 was read as PostGolgi ctrl 4, PostGolgi yeast -4, Cav32 inh -6.9*, hDAT+cocaine 0.14 and PLAP activator 1.1.
Screening CS(=O)(=O)c1nc(-c2ccc(Br)cc2)cc(-c2ccccc2)c1C#N returned PostGolgi ctrl 74*, PostGolgi yeast 10, Cav32 inh 1.1, hDAT+cocaine -0.6 and PLAP activator 0.9.
Screening O=C1CC(c2cccc(Br)c2)c2cc3c(cc2N1)CCC3 (stereo not given) returned PostGolgi ctrl 90*, PostGolgi yeast 19 and PLAP activator 1.1.
`O=C(NCc1ccco1)c1cc(-c2ccccc2)nn1CC1CC(c2cccnc2)=NO1` (stereo not given) gave Cav32 inh 0.77 and hDAT+cocaine 2.1*.
`Cc1ccc(S(=O)(=O)Nc2nc3ccccc3s2)cc1` gave PostGolgi ctrl 32*, PostGolgi yeast 0, Cav32 inh -2.3, hDAT+cocaine 0.0056 and PLAP activator 0.8.
